Measured values: paper PMC5540273 (PLoS ONE, 2017)

Assays:
Conditions in all cases: concentration: 1 μM, replicates: in singlicate; n = 1
PRKCE = system: PRKCE
PRKCH = system: PRKCH
PRKCI = system: PRKCI
PRKCQ = system: PRKCQ
PRKD1 = system: PRKD1
PRKD2 = system: PRKD2
PRKD3 = system: PRKD3
PRKG1 = system: PRKG1
PRKG2 = system: PRKG2
PRKR = system: T1, PRKR
T1 construct: gene EIF2AK2

PRKX = system: PRKX
PRP4 = system: PRP4
PYK2 = system: T2, PYK2
T2 construct: gene PTK2B

QSK = system: QSK
RAF1 = system: RAF1
RET = system: RET
RIOK1 = system: RIOK1
RIOK2 = system: RIOK2
RIOK3 = system: RIOK3
RIPK1 = system: RIPK1
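Further: KINOMEscan kinase panel screen.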

Row | SMILES | %Inh (PRKCE) | %Inh (PRKCH) | %Inh (PRKCI) | %Inh (PRKCQ) | %Inh (PRKD1) | %Inh (PRKD2) | %Inh (PRKD3) | %Inh (PRKG1) | %Inh (PRKG2) | %Inh (PRKR) | %Inh (PRKX) | %Inh (PRP4) | %Inh (PYK2) | %Inh (QSK) | %Inh (RAF1) | %Inh (RET) | %Inh (RIOK1) | %Inh (RIOK2) | %Inh (RIOK3) | %Inh (RIPK1)
1 | CCCC(=O)Nc1n[nH]c2ncc(-c3cccc4ccccc34)cc12 [SB-642057] | 16% | 16% | 15% | 0% | 0% | 14% | 0% | 7% | 0% | 29% | 12% | 26% | 0% | 13% | 9% | 33% | 19% | 0% | 0% | 0%
2 | CN(C)c1cc(-c2ccc3c(N)n[nH]c3c2)nc(N)n1 [GSK2219329] | 0% | 14% | 17% | 0% | 0% | 0% | 0% | 1% | 1% | 5% | 18% | 6% | 0% | 5% | 0% | 0% | 48% | 0% | 38% | 0%
3 | O=C(Nc1n[nH]c2nc(-c3ccccc3)c(Br)cc12)C1CC1 [SB-708998] | 0% | 15% | 26% | 0% | 0% | 0% | 17% | 14% | 0% | 0% | 0% | 3% | 0% | 0% | 14% | 74% | 35% | 17% | 24% | 48%
4 | O=C(Nc1ccc2c(c1)OCO2)NC1CCN(c2ccnc(NCc3ccc(F)cc3)n2)CC1 [GSK1379859] | 0% | 16% | 0% | 18% | 0% | 0% | 34% | 0% | 0% | 0% | 3% | 0% | 0% | 0% | 3% | 21% | 33% | 0% | 30% | 17%
5 | Cc1nc(N(C)[C@H]2CN(C(=O)CC#N)CC[C@H]2C)c2cc[nH]c2n1 | 0% | 8% | 9% | 10% | 0% | 1% | 66% | 2% | 0% | 5% | 4% | 0% | 0% | 0% | 0% | 5% | 0% | 2% | 8% | 11%
6 | Cc1cccc(-c2cc(-c3c[nH]nc3-c3ccccn3)ccn2)c1 [GW679395] | 13% | 0% | 4% | 35% | 57% | 48% | 22% | 0% | 0% | 0% | 12% | 22% | 0% | 3% | 3% | 48% | 6% | 0% | 0% | 0%
7 | CCc1ccc(-c2ccc3c(c2)-c2nn(C)cc2S(=O)(=O)N3C)cc1 | 0% | 0% | 18% | 10% | 0% | 13% | 0% | 0% | 0% | 0% | 0% | 27% | 0% | 0% | 19% | 16% | 15% | 0% | 0% | 12%
8 | COc1cc2ncn(-c3cc(OCCCc4ccccc4)c(C(N)=O)s3)c2cc1OC [GSK205189] | 0% | 0% | 13% | 19% | 0% | 23% | 0% | 0% | 0% | 0% | 3% | 0% | 5% | 0% | 0% | 0% | 26% | 0% | 12% | 0%
9 | COc1cc2ncn(-c3cc(OCc4ccncc4Br)c(C(N)=O)s3)c2cc1OC [GW854278] | 7% | 0% | 13% | 22% | 0% | 11% | 0% | 0% | 0% | 0% | 26% | 0% | 7% | 2% | 7% | 20% | 38% | 14% | 39% | 3%
10 | Nc1ncnc2c1ncn2-c1ccc(Cl)cc1 [AH2635] | 0% | 0% | 6% | 0% | 0% | 0% | 0% | 2% | 0% | 0% | 0% | 36% | 21% | 0% | 1% | 9% | 51% | 0% | 35% | 17%
